Molecules are shown by their SMILES. The source made the active and inactive calls. No rule for the calls is given here.

In this experiment the target is Pantothenate synthetase (Mycobacterium tuberculosis (strain ATCC 25618 / H37Rv)) (UniProt P9WIL5). Briefly: Coupled enzyme confirmation of inhibitors against recombinant Mtb PanC (AID 375).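 Also: 0% = full reaction with vehicle and 100% = no enzyme background.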 The settings on record: coupled enzyme assay; at 10 µM, hits give high values.
Pantothenate synthetase (Mycobacterium tuberculosis (strain ATCC 25618 / H37Rv)), sequence (P9WIL5 whole entry, looked up): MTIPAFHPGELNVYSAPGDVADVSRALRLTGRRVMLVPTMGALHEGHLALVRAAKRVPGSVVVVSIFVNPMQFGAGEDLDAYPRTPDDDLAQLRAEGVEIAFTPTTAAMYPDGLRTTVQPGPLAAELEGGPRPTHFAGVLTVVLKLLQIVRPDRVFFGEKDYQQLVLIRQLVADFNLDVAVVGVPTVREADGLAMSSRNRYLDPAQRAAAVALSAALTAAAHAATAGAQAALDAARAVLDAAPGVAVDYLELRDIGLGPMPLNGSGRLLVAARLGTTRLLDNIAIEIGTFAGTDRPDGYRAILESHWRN
`COc1cc(NC(=O)c2nccnc2C(=O)O)cc(OC)c1`: the inhibition was 5% (inactive). With `CSC(=O)CC(=O)NC(=O)c1ccccc1` the figure was 1% (inactive); with `CCn1c(SCC(=O)Nc2nc(C)cs2)nnc1-c1ccco1`, 0% (inactive).

For `COCCN(CC(=O)NC1CCCCC1)C(=O)CSc1nc2ccccc2o1`, the inhibition was 0% (inactive).

As to `Cc1ccc(-c2nnn(CC(=O)N(CC(=O)NCC3CCCO3)c3ccccc3)n2)o1` (stereo not given), the inhibition is 3% (inactive). As for `Cc1ccc(Cl)c(Nc2ccccc2C(=O)O)c1Cl`, the inhibition is 0% (inactive). The same measure for `COc1ccc(C)cc1-n1c(N)c(C#N)c(C#N)c1-c1ccc(OC)c(OC)c1OC`: 4% (inactive); for `O=C(CCCn1c(=O)[nH]c2ccsc2c1=O)N1CCN(c2ccccn2)CC1`: 3% (inactive).

For `CCNc1nc(N2CCCCC2)nc(-n2nnc(C(=O)OCC)c2C)n1`, the inhibition is 2% (inactive). With `O=c1[nH]c2cc3c(cc2cc1C(c1nnnn1Cc1ccccc1)N1CCCc2ccccc21)OCO3` (stereo not given) the figure was 1% (inactive); with `COc1ccc(C)cc1S(=O)(=O)N1CCN(S(=O)(=O)c2cc(C)ccc2OC)CC1`, 5% (inactive). With `CC12COC3(C(=O)Nc4ccc(Cl)cn4)CC1CCC32C` (stereo not given) the figure was 0% (inactive). With `CC(C)CN(CC(C)C)C(=O)CS(=O)(=O)Cc1ccccc1` the figure was 0% (inactive); with `Cc1nc2ccccn2c1/C(O)=C1\C(=O)C(=O)N(CCN2CCOCC2)C1c1cccs1` (stereo not given), 0% (inactive).

On to `Cc1ccc(-c2cn3nc(C)c(C)nc3n2)cc1`, for which the inhibition is 1% (inactive). With `CCOC(=O)C1CN(S(=O)(=O)c2ccc(C)cc2)CCN1S(=O)(=O)c1ccc(C)cc1` (stereo not given) the figure was 0% (inactive); with `Cc1sc2ncnc(Oc3ccc(-n4ccnc4)cc3)c2c1C`, 4% (inactive); with `O=C(CN1c2cccc3cccc(c23)S1(=O)=O)N1CCOCC1`, 0% (inactive). The same measure for `Cc1ccc(C)c(-c2nc3ccc(N)cc3[nH]2)c1`: 0% (inactive); for `CCC1CCc2c(sc3ncnc(N4CCOCC4)c23)C1` (stereo not given): 0% (inactive); for `O=C(O)c1cccnc1Nc1cccc(C(F)(F)F)c1`: 0% (inactive). On to `COc1ccc(C2C(C#N)=C(N)OC3=C2C(=O)CC(C)C3)c(OC)c1OC` (stereo not given), for which the inhibition is 0% (inactive). In the case of `COC(=O)c1cc(=O)n(Cc2ccc3c(c2)OCO3)c(=Nc2ccccc2)s1`, the inhibition is 7% (inactive). With `N#Cc1c(N)nc(SCc2ccncc2)c(C#N)c1-c1cccs1` the figure was 11% (inactive); with `CCN(CC)S(=O)(=O)N1CCC(C(=O)NCC2COc3ccccc3O2)CC1` (stereo not given), 1% (inactive). The same measure for `COc1cc(CN2CCSCC2)cc(OC)c1OC`: 0% (inactive); for `CSc1nc2c(ccc3ccccc32)o1`: 2% (inactive).

With `CCS(=O)(=O)c1nc2ccccc2n1CC(=O)N1CCCCC1`, the inhibition is 6% (inactive).

Regarding `CC(=O)c1cc(F)c(N2CCN(C(=O)Cc3ccccc3)CC2)cc1C`, the inhibition was 0% (inactive). On to `O=C(C1CCCN(S(=O)(=O)c2cccs2)C1)N1CCc2ccccc2C1` (stereo not given), for which the inhibition is 9% (inactive). Consider `O=C(CSc1ncnc2sc3c(c12)CCCCC3)NCc1ccco1`, for which the inhibition was 3% (inactive). On to `Cc1cccc(Cn2c(SCC(=O)Nc3ccccc3)nc3c2c(=O)[nH]c(=O)n3C)c1`, for which the inhibition was 3% (inactive).

For the compound `CC[C@]1(O)CC2CN(CCc3c([nH]c4ccccc34)[C@@](C(=O)OC)(c3cc4c(cc3OC)N(C=O)[C@H]3[C@@](O)(C(=O)OC)[C@H](OC(C)=O)[C@]5(CC)C=CCN6CC[C@]43[C@@H]65)C2)C1` (stereo not given in full), the inhibition was 1% (inactive). For `COc1ccc(S(=O)(=O)N2CCSC2c2ccccc2)cc1` (stereo not given), the inhibition is 1% (inactive).

With `CC(C)c1nnc(NC(=O)c2ccc(N3C(=O)CCC3=O)cc2)s1`, the inhibition was 0% (inactive).

Turning to `COc1ccc(CC(=O)NC2CCN(CC(=O)Nc3ccc4c(c3)OCCO4)CC2)cc1OC`, the inhibition was 0% (inactive). With `COc1ccc(C(NC(=O)C(C)(C)C)NC(=O)C(C)(C)C)cc1` the figure was 0% (inactive); with `O=C(NCc1ccc2c(c1)OCO2)c1ccc(NS(=O)(=O)c2ccc3c(c2)OCCO3)cc1`, 0% (inactive); with `COc1ccc(-c2noc(CCC(=O)Nc3nc4ccccc4s3)n2)cc1`, 0% (inactive). The same measure for `CCCCCC1CC(CC(=O)O)C(=O)O1` (stereo not given): 6% (inactive).

Values taken from PubChem BioAssay.
